From PubChem BioAssay (Tox21)
Results filed as inconclusive are left out. Activity calls are given as the source filed them. Unless noted, calls come from the whole dose curve; as a rule, active = well fitted curve in the direction sought with a large enough effect in the repeat runs; inconclusive = weak or mixed curves; inactive = no such curve, though single readings can be large; an effect the other way counts as inactive or inconclusive.

Legend:
[1] = qHTS assay to identify small molecule antagonists of the glucocorticoid receptor (GR) signaling pathway - cell viability counter screen (AID 720693); note: nearly all actives have a fitted effect of over 55% in size
[2] = target: Androgen receptor (Homo sapiens) (UniProt P10275); test: qHTS assay to identify small molecule agonists of the androgen receptor (AR) signaling pathway (AID 743036; active = well fitted activation curve with a large enough effect in the signal ratio in the repeat runs, with a control signal flat, not every such curve was filed as active; the % refers to the signal ratio)
Outline: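 Agonist activity was scored by beta-lactamase reporter fluorescence in stably transfected HEK293 cells exposed to compounds for 16 h at 37C and 5% CO2. Substrate loading took 2 h at room temperature.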

[3] = target: Androgen receptor (Homo sapiens) (UniProt P10275); test: qHTS assay to identify small molecule agonists of the androgen receptor (AR) signaling pathway using the MDA cell line (AID 743040; note: nearly all actives have a fitted effect of over 20% in size)
Outline: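 Cells plated, 5 h at 37C/0% CO2; compound or DMSO pinned; 16 h at 37C; ONE-Glo added; luminescence measured after 30 min at room temperature. Reporter line: MDA-kb2 with MMTV-luciferase responsive to AR and GR.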

[4] = qHTS assay to identify small molecule antagonists of the androgen receptor (AR) signaling pathway using the MDA cell line - cell viability counter screen (AID 743041; note: nearly all actives have a fitted effect of over 45% in size; note: potency is the fitted concentration of half-maximal effect)
Outline: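 Cells were plated at 3,000 per well and left 5 h. Compounds in DMSO were then pinned in, followed by R1881. After 16 h at 37C, CellTiter-Fluor fluorescence gave viability.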

[5] = target: Androgen receptor (Homo sapiens) (UniProt P10275); test: qHTS assay to identify small molecule antagonists of the androgen receptor (AR) signaling pathway using the MDA cell line (AID 743042; note: nearly all actives have a fitted effect of over 55% in size; note: potency is the fitted concentration of half-maximal effect)
Outline: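 Antagonist mode: compounds plus R1881 agonist added to MDA-kb2 AR-luc cells, incubated 16 h at 37C. Luciferase reporter luminescence quantified, with multiplexed CellTiter-Fluor readout for cell viability.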

[6] = qHTS assay to identify small molecule antagonists of the androgen receptor (AR) signaling pathway - cell viability counter screen (AID 743033; note: nearly all actives have a fitted effect of over 45% in size; note: potency is the fitted concentration of half-maximal effect)
[7] = qHTS assay for identifying genotoxic compounds that show differential cytotoxicity against isogenic chicken DT40 cell lines with known DNA damage response pathways - wild type cell line (AID 743012); note: nearly all actives have a fitted effect of over 60% in size; note: potency is the fitted concentration of half-maximal effect
Outline: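 Cells (DT40 wild type, 300/well) are treated with DMSO-dissolved compounds after a ~0.5 h pre-incubation and kept 40 h at 37 C/5% CO2. Viability is then measured by CellTiter-Glo luminescence following 30 min at room temperature.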

[8] = qHTS assay for identifying genotoxic compounds that show differential cytotoxicity against isogenic chicken DT40 cell lines with known DNA damage response pathways - Rev3 mutant cell line (AID 743014); note: nearly all actives have a fitted effect of over 55% in size; note: potency is the fitted concentration of half-maximal effect
[9] = qHTS assay for identifying genotoxic compounds that show differential cytotoxicity against isogenic chicken DT40 cell lines with known DNA damage response pathways - Rad54/Ku70 mutant cell line (AID 743015); note: nearly all actives have a fitted effect of over 60% in size; note: potency is the fitted concentration of half-maximal effect
[10] = target: Androgen receptor (Homo sapiens) (UniProt P10275); test: qHTS assay to identify small molecule antagonists of the androgen receptor (AR) signaling pathway (AID 743035; active = well fitted inhibition curve with a large enough effect in the signal ratio in the repeat runs, not every such curve was filed as active; the % refers to the signal ratio; note: potency is the fitted concentration of half-maximal effect)
Outline: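 Antagonism is scored as loss of R1881-driven beta-lactamase reporter expression in HEK293 cells carrying the reporter under a UAS element, after 16 h co-treatment at 37C and a 2 h room-temperature FRET substrate read.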

Measured: Potency

Androgen receptor (Homo sapiens), sequence (P10275 whole entry, looked up): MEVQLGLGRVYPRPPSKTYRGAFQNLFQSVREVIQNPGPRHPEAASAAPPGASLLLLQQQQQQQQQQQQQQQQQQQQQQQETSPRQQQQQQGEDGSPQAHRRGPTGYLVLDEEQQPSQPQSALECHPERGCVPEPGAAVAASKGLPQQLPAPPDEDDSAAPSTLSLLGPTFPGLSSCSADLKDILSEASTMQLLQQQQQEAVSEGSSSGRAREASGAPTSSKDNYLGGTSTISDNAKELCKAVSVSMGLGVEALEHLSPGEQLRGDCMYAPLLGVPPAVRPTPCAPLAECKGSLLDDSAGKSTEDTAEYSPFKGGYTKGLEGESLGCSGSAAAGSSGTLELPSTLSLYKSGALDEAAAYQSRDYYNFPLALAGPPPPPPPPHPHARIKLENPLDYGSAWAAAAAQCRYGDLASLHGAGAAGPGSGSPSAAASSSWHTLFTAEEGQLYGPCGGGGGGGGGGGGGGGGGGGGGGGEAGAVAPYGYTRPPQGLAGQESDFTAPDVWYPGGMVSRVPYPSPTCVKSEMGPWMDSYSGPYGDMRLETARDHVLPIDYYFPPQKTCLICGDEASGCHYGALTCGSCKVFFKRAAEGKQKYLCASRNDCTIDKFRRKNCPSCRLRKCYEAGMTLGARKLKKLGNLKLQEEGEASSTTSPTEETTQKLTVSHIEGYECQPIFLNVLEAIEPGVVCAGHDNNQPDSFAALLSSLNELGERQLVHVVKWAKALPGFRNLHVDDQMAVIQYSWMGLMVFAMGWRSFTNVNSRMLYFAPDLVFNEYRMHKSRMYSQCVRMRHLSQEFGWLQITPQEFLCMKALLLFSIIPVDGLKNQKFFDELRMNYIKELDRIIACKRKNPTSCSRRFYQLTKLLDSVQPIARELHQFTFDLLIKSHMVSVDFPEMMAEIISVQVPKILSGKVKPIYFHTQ

C=C(C)C(=O)OCCOc1ccccc1
inactive: [1] | [2] | [3] | [4] | [5]

C=CC[N+]1([C@H]2C[C@H]3[C@@H]4CC[C@H]5C[C@H](OC(C)=O)[C@@H](N6CCCCC6)C[C@]5(C)[C@H]4CC[C@]3(C)[C@H]2OC(=O)CC)CCCCC1
inactive: [1] | [4]

O=C1[C@H](CC[C@H](O)c2ccc(F)cc2)[C@@H](c2ccc(O)cc2)N1c1ccc(F)cc1
inactive: [1] | [4]

CC(C)(C)c1ccc(S)cc1
inactive: [1] | [6] | [4]

CC(=O)[C@@]1(O)CC[C@H]2[C@@H]3C[C@H](C)C4=CC(=O)CC[C@]4(C)[C@H]3CC[C@@]21C
inactive: [6]
active: [7] 16.8 µM | [8] 11.9 µM | [9] 21.1 µM

N#Cc1cc2ccccc2c2ccccc12
inactive: [1] | [4]

Oc1ccc(O)c2c(O)cccc12
inactive: [7] | [8] | [9] | [6]

CN1CCC(=C2c3ccccc3CCc3sccc32)CC1
inactive: [6] | [4]
active: [7] 6.68 µM | [8] 15 µM | [9] 11.9 µM

COC(Cc1ccccc1)OC
inactive: [1] | [8] | [6] | [4]

CN(C)CC[C@@H](c1ccc(Br)cc1)c1ccccn1
inactive: [1] | [6] | [4]

CC(C)(C)C(=O)OCOP(=O)(COCCn1cnc2c(N)ncnc21)OCOC(=O)C(C)(C)C
inactive: [1] | [4]

C[Si](C)O[Si](C)(C)O[Si](C)(C)O[Si](C)C
inactive: [7] | [8] | [9] | [6] | [4]

O=c1[nH]cnc2ccccc12
inactive: [1] | [6]

Cc1ccc2c(ccc3ccccc32)c1
inactive: [7] | [8] | [9] | [6]

Cc1nc2ccccc2n1Cc1ccc(Cl)cc1
active: [7] 2.11 µM | [8] 5.31 µM | [9] 4.22 µM

SC1CCCC1
inactive: [7] | [8] | [9] | [6]

CCN(CC)C(C)CN1c2ccccc2Sc2ccccc21 (stereo not given)
inactive: [1] | [8] | [6] | [4]

CC(=O)OC/C=C/c1ccccc1
inactive: [7] | [8] | [9] | [6] | [4]

CC(=O)CC(=O)c1ccccc1
inactive: [7] | [8] | [9] | [6] | [4]

O=C=NC1CCC(CC2CCC(N=C=O)CC2)CC1 (stereo not given)
active: [8] 54.5 µM | [4] 6.86 µM
inactive: [1] | [6]

CC[C@]12CCCN3CCc4c(n(c5ccccc45)C(=O)C1)[C@@H]32
inactive: [6] | [3] | [4] | [5]
active: [7] 4.52 µM | [8] 4.52 µM | [9] 7.17 µM | [10] 9.1 µM

O=C(O)c1cccc(N(Cc2cccnc2)c2ccc(OC(F)F)c(OC(F)F)c2)c1
inactive: [1] | [3]

CCN(CC)CCOc1ccc2c(c1)C(=O)c1cc(OCCN(CC)CC)ccc1-2
inactive: [6] | [4]
active: [7] 5.31 µM | [8] 2.66 µM | [9] 5.96 µM

CCCC(=O)OCC
active: [9] 68.6 µM
inactive: [1] | [6] | [4]

NC(N)=NN=C(/C=C/c1ccc([N+](=O)[O-])o1)/C=C/c1ccc([N+](=O)[O-])o1
inactive: [3]
active: [7] 1.5 µM | [8] 0.75 µM | [9] 1.88 µM | [6] 9.52 µM | [10] 5.35 µM | [4] 23.7 µM | [5] 5.96 µM

CC(=O)/C=C/C1C(C)=CCCC1(C)C (stereo not given)
inactive: [1] | [8] | [4]

CCCCCOC(=O)c1ccc(O)cc1
inactive: [1] | [6] | [4]

c1ccc(-c2nc[nH]c2-c2ccccc2)cc1
inactive: [1] | [6] | [4]

Oc1ccc(Sc2ccc(O)cc2)cc1
inactive: [1] | [6] | [4]

CCOc1ccc(NC(=O)CC(C)=O)cc1
inactive: [1] | [6] | [4]

C=CCCCCCC
inactive: [7] | [8] | [9] | [6] | [4]

O=S1(=O)N=C(O)c2ccccc21
inactive: [7] | [8] | [9] | [6] | [4]

O=C(CCN1CCN2CCCC2C1)N1c2ccccc2Sc2ccc(Cl)cc21 (stereo not given)
active: [7] 10.6 µM | [8] 11.9 µM | [9] 23.7 µM
inactive: [6] | [2] | [3] | [5]

CCCCC(CC)COCCCN (stereo not given)
inactive: [4]
active: [8] 60.4 µM

COc1ccccc1OC(=O)Oc1ccccc1OC
not listed: [1] | [9] | [10]
inactive: all other assays above
